# Screening results from PubChem BioAssay.
# Shown are actives, neighbours in structure and some others; about 31% of the full set was active somewhere.
# PLAP activator = PLAP enzyme activators, biochemical, luminescence, HTS; activation fold at 20 µM; Alkaline phosphatase, placental type (Homo sapiens), P05187; 96,000 compounds, 1.2% hits; purified PLAP enzyme, luminescent substrate read-out; hits give high values; AID 696, 2007; in the data active means activation fold above about 2
# CYP2C9 inh = blockers of cytochrome P450 2C9 activity – biochemical, luminescence, ADME assay, primary screen. 96,000 compounds, 20% hits. inhibition, % at 5 µM. CYP2C9 Supersomes, luciferin-H conversion. P11712;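 active means blocking of liver enzyme CYP2C9 beyond about 50% at 5 µM, limit read from the data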
# Target sequence (P11712 whole entry, looked up): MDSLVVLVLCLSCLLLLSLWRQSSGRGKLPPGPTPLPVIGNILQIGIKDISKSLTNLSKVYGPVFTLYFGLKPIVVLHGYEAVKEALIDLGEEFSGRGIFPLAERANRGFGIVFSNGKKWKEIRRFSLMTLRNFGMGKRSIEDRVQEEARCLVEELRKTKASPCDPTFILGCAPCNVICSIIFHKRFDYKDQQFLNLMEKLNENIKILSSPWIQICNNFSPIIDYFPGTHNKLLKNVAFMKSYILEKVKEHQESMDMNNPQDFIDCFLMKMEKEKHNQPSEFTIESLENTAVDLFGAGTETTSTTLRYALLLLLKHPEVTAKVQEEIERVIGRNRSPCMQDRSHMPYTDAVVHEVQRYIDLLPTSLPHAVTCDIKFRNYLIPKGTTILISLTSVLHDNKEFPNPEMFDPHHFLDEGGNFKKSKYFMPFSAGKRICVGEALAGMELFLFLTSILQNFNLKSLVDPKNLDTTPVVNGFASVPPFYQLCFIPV
# CYP2C19 inh = blockers of cytochrome P450 2C19 activity – biochemical, luminescence, ADME assay, primary screen; inhibition, % at 5 µM; CYP2C19 Supersomes, luciferin-H EGE luminescence, 30 min; 96,000 compounds, 21% hits; P33261;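 active means CYP2C19 inhibition above a set limit at 5 µM in the primary screen, cut at about 50% in these data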;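 further: plate controls were negative control wells for no effect and 2.5 mM tranylcypromine positive control for full effect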
# CYP2C9 activ = human CYP2C9 activators, primary screen, biochemical, luminescence; activation factor at 5 µM; 96,000 compounds, 1.4% hits; recombinant CYP2C9, luciferin-H conversion; hits give high values; factor 1 = untreated enzyme, 0 = blocked; AID 1024, 2008;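 active means activation factor of 2 or more for CYP2C9 at a 5 µM dose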;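 further: 0 = sulfaphenazole-blocked wells and 1 = vehicle-only wells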
# CYP2C19 activ = human CYP2C19 activators, primary screen, biochemical, luminescence | Cytochrome P450 2C19 (Homo sapiens), P33261 | recombinant CYP2C19, luciferin-H EGE luminescence; hits give high values; 0 = fully inhibited enzyme, 1 = untreated enzyme | activation factor at 5 µM | 96,000 tested, under 10 active | AID 1025, 2008;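 active means activation factor of at least 2 at 5 µM in the primary screen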;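 further: 0 = wells with 2.5 mM tranylcypromine and 1 = vehicle-only wells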
# The depositor's hits bear a star; . = no result given.
SMILES,PLAP activator,CYP2C9 inh,CYP2C19 inh,CYP2C9 activ,CYP2C19 activ
CN1C2=NCCN2C(=O)c2ccccc21,0.8,-10,6,1.1,0.9
Cc1ccc(C(=O)NNC(=S)NC(=O)COc2ccccc2)cc1,1.5,78*,32,0.2,0.7
COc1cc2cc(C(N)=O)c(N)nc2cc1OC,1.1,-4,-11,1,1.1
N/C(=N\OC(=O)c1ccc(Cl)cc1)c1ccccn1,0.9,34,2,0.7,1
CCCC(=O)C1=C(O)C(C(=O)OC)C(C)(C)CC1=Nc1ccncc1 (stereo not given),1.4,61*,90*,0.4,0.1
O=S(=O)(Nc1ccc(S(=O)(=O)Nc2ccccc2)cc1)c1ccccc1,1.1,89*,28,0.1,0.7
Cc1ccc(S(=O)(=O)c2nc(-c3ccccc3)oc2NCc2cccnc2)cc1,1.5,73*,77*,0.3,0.2
CCOCCCNc1ncnc2c1[nH]c1ccccc12,1.1,39,60*,0.6,0.4
COc1ccc(C2CC(=O)Nc3ccccc3S2(=O)=O)cc1OC (stereo not given),1.1,-4,40,1,0.6
COc1ccccc1N1CCN(Cc2ccc(Br)o2)CC1,1.2,54*,93*,0.5,0.1
COc1ccc(CCNC(=O)c2ccc(Cl)cc2Cl)cc1,0.8,6,89*,0.9,0.1
CCOC(=O)c1c(-c2ccccc2)csc1NC(=O)c1ccc(N2C(=O)CCC2=O)cc1,1.2,50*,15,0.5,0.8
CCOc1ccccc1N1CCN(Cc2ccco2)CC1,1.8,16,51*,0.8,0.5
C#CCSc1nnc(-c2cc3c(C(F)(F)F)nn(C)c3s2)n1C,1,-69,-3,1.7,1
CCSc1nnc(-c2ccncc2)o1,1,.,.,.,.
CCCCn1c(SCC(=O)Nc2ccc3c(c2)OCO3)nc2c1c(=O)n(C)c(=O)n2C,1,15,8,0.9,0.9
Cc1cc(OCCSc2nnc(-c3cccs3)n2C)ccc1Cl,0.8,40,62*,0.6,0.4
CCCCSc1nc(C)c(CC(=O)OC)c(=O)[nH]1,1.1,-7,8,1.1,0.9
Cc1ccc(NC(=O)CS(=O)(=O)c2c[nH]c3ccccc23)c(C)c1,0.9,-38,75*,1.4,0.3
COc1ccc(-n2c(SCc3ccc(C#N)cc3)nnc2-c2ccccn2)cc1,1.3,-4,13,1,0.9
CCN(CCCNC(=O)C1CCN(S(=O)(=O)N2CCOCC2)CC1)c1cccc(C)c1,1.4,12,14,0.9,0.9
c1ccc(N2CCN(c3ccc4nncn4n3)CC2)nc1,0.9,79*,89*,0.2,0.1
N#Cc1cccc(C(c2nnnn2C2CCCC2)N2CCCCCC2)c1 (stereo not given),1.2,34,29,0.7,0.7
Cc1cc2c(c(=O)n1Cc1cccnc1)C(c1cccs1)C(C#N)=C(N)O2 (stereo not given),0.9,31,16,0.7,0.8
CCN1C(=O)c2c(C)nc3ccccc3c2C1=O,1.1,36,58*,0.6,0.4
SMILES,PLAP activator,CYP2C9 inh,CYP2C19 inh,CYP2C9 activ,CYP2C19 activ
CCc1cc2c(cc3c(=O)n(CC(=O)NCCCN(CC)CC)nc(CC)n32)s1,0.8,-5,9,1,0.9
CCCNC(=O)c1cc2c3ccccc3n(C)c2s1,0.8,39,27,0.6,0.7
OCCNc1nc(OCC(F)(F)F)nc(N2CCN(C34CC5CC(CC(C5)C3)C4)CC2)n1,0.9,23,-7,0.8,1.1
Cc1ccc(S(=O)(=O)N2CCC(C(=O)NCc3cccnc3)CC2)cc1,0.9,22,21,0.8,0.8
O=C(CSc1nnc(COc2ccccc2)n1-c1ccccc1)c1cccs1,0.9,97*,98*,0,0
Nn1c(N2CCCCC2)nc2ccccc21,0.8,-12,16,1.1,0.8
Cc1cc(N2CCC(C(=O)Nc3ccc(F)cc3)CC2)nc(-c2ccccc2)n1,1.1,62*,82*,0.4,0.2
CCn1nnc(-c2ccccc2NS(=O)(=O)c2ccc(S(=O)(=O)N3CCCCCC3)cc2)n1,1.3,5,6,0.9,0.9
CCc1c(C(=O)NNC(=S)NCC(C)C)csc1C,1.2,-6,13,1.1,0.9
Cc1cccc(-c2nnc(SCc3nc4ccccc4[nH]3)n2Cc2ccco2)c1,1.6,70*,54*,0.3,0.5
CCOc1cc(-c2noc(N)c2C(=O)OC)cc(OCC)c1OCC,0.8,18,3,0.8,1
Cc1cccc(C)c1NC(=O)CSc1nnc(-c2ccncc2)n1Cc1ccco1,1,67*,73*,0.3,0.3
COc1ccc(/C=C2\SC(=NCc3ccccc3)N(Cc3ccccc3)C2=O)cc1OC,1.1,22,72*,0.8,0.3
O=[N+]([O-])c1cc(C(F)(F)F)ccc1NCCc1c[nH]c2ccc(O)cc12,0.5,75*,4,0.3,1
O=C(/C=C/c1ccccc1)NC(=S)NNC(=O)c1cccnc1,1.7,51*,1,0.5,1
COc1cc(C(c2nnnn2C2CCCC2)N2CCc3ccccc3C2)ccc1O (stereo not given),1.5,57*,43,0.4,0.6
N=C1C(c2ccc(Br)cc2)=C(O)C2CCc3ccccc3N12 (stereo not given),0.8,27,50*,0.7,0.5
COc1ccc(C(=O)N/N=C2/SCC(=O)N2Cc2ccc3c(c2)OCO3)cc1OC,1,23,-1,0.8,1
Cn1c(SCc2cccc(Cl)c2)nc(C(F)(F)F)cc1=O,1.1,11,26,0.9,0.7
Cc1ccc2c(c1)c(C)c(C)n2CC(O)Cn1nc(C)cc1C (stereo not given),1.5,77*,97*,0.2,0
CC(C)(C)OC(=O)NCCc1nnc(SCc2c(Cl)cccc2Cl)o1,1.7,72*,92*,0.3,0.1
Cc1cccc(OCC(=O)N2CCN(C(=O)CCC3CCCC3)CC2)c1,1.6,51*,62*,0.5,0.4
Fc1ccc(Cn2c(SCc3ccc(F)c(F)c3)nnc2C(F)(F)F)cc1,0.9,57*,67*,0.4,0.3
